# Test results published in PubChem BioAssay (Tox21).
# Calls of active or inactive are those of the source. The call rests on the fitted dose curve; in most records, active means well fitted curve in the direction sought with a large enough effect in the signal ratio in the repeat runs (not every such curve was filed as active); inconclusive means weak or mixed curves, or effect the other way; inactive means no such curve, though single readings can be large or run the other way; the % refers to the signal ratio.
# Target: Estrogen receptor (Homo sapiens) (UniProt P03372)
# Assay: qHTS assay to identify small molecule antagonists of the estrogen receptor alpha (ER-alpha) signaling pathway (AID 743069)
# Details: HEK293 ER-alpha-UAS-bla, beta-lactamase ratio, antagonist mode; series mostly up to 69.4 µM; activity, negative = inhibition: at the top concentration
# Source text: National Center for Advancing Translational Sciences [NCATS]
# NIH Chemical Genomics Center [NCGC]
# U.S. Environmental Protection Agency [EPA]
# National Institutes of Environmental Health Sciences [NIEHS]
# National Toxicology Program [NTP]
# U.S. Food and Drug Administration [FDA]
# Estrogen receptor (ER), a nuclear hormone receptor, plays an important role in development, metabolic homeostasis and reproduction. Two subtypes of ER, ER-alpha and ER-beta have similar expression patterns with some uniqueness in both types. Endocrine disrupting chemicals (EDCs) and their interactions with steroid hormone receptors like ER causes disruption of normal endocrine function. To identify the compounds that inhibit ER signaling, an ER-alpha-UAS-bla GripTiteTM cell line (Invitrogen, Carlsbad, CA, USA) containing a beta-lactamase reporter gene under the control of an Upstream Activator Sequence (UAS) stably integrated into HEK293 cells was used to screen the Tox21 10K compound library.
# Tox21 Assay Protocol Summary:
# ER-alpha-bla cells were cultured in assay medium containing 2% charcoal stripped FBS overnight in the culture flasks before the assay was performed. The cells were dispensed at 5,000 cells/5 uL of assay medium per well into black wall/clear-bottom 1536-well plates using a Multidrop Combi (ThermoFisher Scientific, Waltham, MA) dispenser. After the assay plates were incubated at a 37C and 5% CO2 for 4 hr, 23 nL of compounds dissolved in DMSO, positive controls or DMSO only was transferred to the assay plate by a Pintool station (Kalypsys, San Diego, CA), followed by addition of 1 uL of 17beta-estradiol in assay medium using a Flying Reagent Dispenser (Aurora Discovery, San Diego, CA). The plates were incubated at 37C and 5% CO2 for 18 hr. Then 1 uL of LiveBLAzerTM B/G FRET substrate was added using a Flying Reagent Dispenser, the plates were incubated at room temperature for 2 hours, and fluorescence intensity was measured by an Envision plate reader (PerkinElmer, Shelton, CT).
# On the % scale 0 is the no-effect control and ±100 the full control effect; potency means the concentration at half of the fitted maximal effect.
# Sequence of Estrogen receptor (Homo sapiens) (P03372 whole entry, looked up): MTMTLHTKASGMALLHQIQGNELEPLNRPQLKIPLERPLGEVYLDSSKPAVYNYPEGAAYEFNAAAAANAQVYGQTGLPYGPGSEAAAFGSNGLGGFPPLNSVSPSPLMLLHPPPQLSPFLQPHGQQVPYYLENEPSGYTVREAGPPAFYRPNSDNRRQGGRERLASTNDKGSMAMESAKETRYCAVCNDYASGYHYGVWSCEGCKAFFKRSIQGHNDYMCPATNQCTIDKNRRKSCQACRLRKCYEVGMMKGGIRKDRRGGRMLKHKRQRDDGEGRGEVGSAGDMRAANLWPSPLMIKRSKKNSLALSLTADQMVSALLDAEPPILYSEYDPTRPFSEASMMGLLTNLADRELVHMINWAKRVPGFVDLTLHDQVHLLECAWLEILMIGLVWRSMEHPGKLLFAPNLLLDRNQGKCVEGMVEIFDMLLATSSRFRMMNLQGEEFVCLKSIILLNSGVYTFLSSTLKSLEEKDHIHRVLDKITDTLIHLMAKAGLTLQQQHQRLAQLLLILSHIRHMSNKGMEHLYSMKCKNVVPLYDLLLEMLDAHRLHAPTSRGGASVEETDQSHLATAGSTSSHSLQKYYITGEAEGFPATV
SMILES,"activity, negative = inhibition",Potency
CC(C)=CCCC(C)C=O (stereo not given),12.8% (inactive),
OCCc1ccncc1,8.38% (inactive),
Clc1cccc(C(c2ccc3nc[nH]c3c2)n2ccnc2)c1 (stereo not given),-29.3% (inactive),
C=Cc1ccc(C=C)cc1,-8.67% [at 79.1 µM] (inactive),
COc1cccc([C@H](O)C2CCN(CCc3ccc(F)cc3)CC2)c1OC,15.7% (inactive),
C1CCN(CN2CCCCC2)CC1,-14% (inactive),
CC(COc1ccccc1)NC(C)C(O)c1ccc(O)cc1 (stereo not given),11.3% [at 32.6 µM] (inactive),
CC1(C)[C@@H]2CC[C@]3(C2)[C@@H]1C(=O)CCC3(C)C,3.48% (inactive),
CC(Cc1ccccc1)(NC(=O)CN)c1ccccc1 (stereo not given),18.9% (inactive),
OCCCO,19.3% [at 79.1 µM] (inactive),
SCCOCCOCCS,29.9% (inactive),
CC(C)NC(=O)c1ccccc1N,29.9% (inactive),
O=P(c1ccccc1)(c1ccccc1)c1ccccc1,-16.9% (inactive),
CCCCCCCCCCCCSC#N,-32.8% (inactive),
C=CC(=O)OCCCCCCCCCC,36.2% (inactive),
CCOC(OCC)OCC,-15.8% (inactive),
O=C1OC(=O)C2CC=CCC12 (stereo not given),16.4% [at 79.1 µM] (inactive),
S=c1[nH][nH]c(=S)s1,21.3% (inactive),
CC(C)CC(C)(C)C,-8.39% [at 79.1 µM] (inactive),
CCCc1ccc(OC)cc1,3.43% [at 79.1 µM] (inactive),

SMILES,"activity, negative = inhibition",Potency
CCCCOC(=O)CC#N,7.33% [at 79.1 µM] (inactive),
O=C(Cl)c1ccc(F)c(Cl)c1,-5.86% (inactive),
Cc1cc(C)n(CO)n1,29.6% (inactive),
OCC(O)c1ccccc1 (stereo not given),14% (inactive),
CCOc1ccc(NC(C)=O)cc1N,26.2% [at 79.1 µM] (inactive),
CC(C)C/C=C(\C=O)c1ccccc1,-19.6% (inactive),
CC(C)(C)N,-9.17% (inactive),
COC(=O)Cc1cccc2ccccc12,20.1% (inactive),
C/C(=C(\CCO)SS/C(CCO)=C(\C)N(C=O)Cc1cnc(C)nc1N)N(C=O)Cc1cnc(C)nc1N,10.9% (inactive),
O=[N+]([O-])c1cccc(I)c1,6.14% (inactive),
O=C(Cl)c1cc(Cl)cc(Cl)c1,14.4% [at 79.1 µM] (inactive),
CCCCCCOC(=O)c1ccccc1,4.57% (inactive),
O=C(O)CCc1nc2ccccc2[nH]1,-3.35% (inactive),
Cc1c(N=C=O)cccc1N=C=O,17.8% [at 79.1 µM] (inactive),
CO[C@@H]1[C@@H](O[C@@H]2O[C@H](C)[C@@H](O[C@H]3C[C@@](C)(O)[C@@H](O)[C@H](C)O3)[C@H](N(C)C)[C@H]2O)[C@@H](CC=O)C[C@@H](C)[C@@H](O[C@@H]2CC[C@H](N(C)C)[C@@H](C)O2)/C=C/C=C/C[C@@H](C)OC(=O)C[C@H]1OC(C)=O,-28.6% (inactive),
CC(C)C[C@H](NC(=O)[C@H](Cc1ccccc1)NC(=O)c1cnccn1)B(O)O,,67.4 nM [inconclusive] (active)
O=C(O)c1cccc(C(=O)O)c1C(=O)O,-5.39% [at 79.1 µM] (inactive),
COc1ccc(C(=O)Nc2ccccc2)cc1[N+](=O)[O-],-15.6% [at 79.1 µM] (inactive),
C[C@@H](O)[C@H]1C(=O)N2C(C(=O)O)=C(S[C@@H]3CN[C@H](CNS(N)(=O)=O)C3)[C@H](C)[C@H]12,-12.5% (inactive),
C=CCCC,-11.8% [at 79.1 µM] (inactive),
